Assay results from PubChem BioAssay (EPA / NIEHS).
“And” between values parts separate entries of the source, which are not always exact repeats. Identical values can stand only once. The source made the active and inactive calls. How the source made its calls: active means hit-call score of the fitted dose curve at least 0.9, where 1 is the maximum; inactive means score below 0.9.

Read-out: Monokine induced gamma interferon (MIG), CXCL9 (gene 4283)
Experiment: BSK_hDFCGF_MIG: BioMAP Diversity Plus: hDFCGF Assay for Monokine induced gamma interferon (MIG) Biomarker Activity (AID 2283063)
Settings: primary human foreskin fibroblasts; actives raise or lower the signal
Method: BSK_hDFCGF is a cell-based, multiplexed-readout assay that uses foreskin fibroblast, a human skin primary cell, with measurements taken at 24 hours after chemical dosing in a 96-well plate.BSK_hDFCGF_MIG is an assay component measured in the BSK_hDFCGF assay. It measures MIG antibody related to regulation of gene expression using ELISA technology.Data from the assay component BSK_hDFCGF_MIG was analyzed into 1 assay endpoint. This assay endpoint, BSK_hDFCGF_MIG, was analyzed with bidirectional fitting relative to DMSO as the negative control and baseline of activity. Using a type of binding reporter, gain or loss-of-signal activity can be used to understand changes in the signaling as they relate to the gene CXCL9. Furthermore, this assay endpoint can be referred to as a primary readout, because this assay has produced multiple assay endpoints where this one serves a signaling function. To generalize the intended target to other relatable targets, this assay endpoint is annotated to the cytokine intended target family, where the subfamily is chemotactic factor.
The levels of cell surface (or secreted, indicated by the prefix "s") biomarker endpoints were measured by ELISA. Overt cytotoxicity to cells in confluent adherent cultures (all systems other than the BT system) was assessed by measuring total protein levels using sulforhodamine B (SRB) staining in parallel cultures at the time of biomarker measurements, indicated as SRB endpoints. For proliferation assays for adherent cell types, individual cell types are cultured at sub-confluence and relative cell numbers quantified by SRB staining at time points optimized for each system (48 h: 3C and CASM3C systems; 72 h: BT and HDF3CGF systems; 96 h: SAg system). SRB was performed by staining cells with 0.1% SRB after fixation with 10% TCA and reading wells at 560 nm.Viability and proliferation of PBMC (T cells) was quantified by Alamar Blue reduction for the SAg and BT systems. For PBMC viability (referred to as PBMC Cytotoxicity within the assay endpoint names), cells were plated (75,000/well in a 96-well plate) and then chemical samples added for 1 h before addition of activators, SEB and TSST-1 (20 ng/mL final concentration each). Cells were incubated for 90 h. Then, Alamar Blue (20 uL/well) (Invitrogen, Cat DAL1100) was added for 6 h, and the plates were read with a fluorescence microplate reader at 546/580 nm (excitation/emission). For PBMC proliferation, cells were plated and activated as above but incubated for only 16 h prior to addition of Alamar Blue. Plates were read after 6 h.

Row | SMILES | outcome | AC50
1 | C1CNCCN1 | inactive | –
2 | CCCCCCCO | inactive | –
3 | O=C(Cl)c1c(Cl)c(Cl)c(C(=O)Cl)c(Cl)c1Cl | inactive | –
4 | CC(C)[N+](C)(CCOC(=O)C1c2ccccc2Oc2ccccc21)C(C)C | inactive | –
5 | CCOC(=O)/C=C\C(=O)OCC | inactive | –
6 | CCCCCCCCCCCC(C)=O | inactive | –
7 | CCNc1nc(NC(C)(C)C)nc(OC)n1 | inactive | –
8 | C=CC(=O)OCCCCCCCC(C)C | – | 20 µM (active)
9 | Cc1c(O)cccc1O | inactive | –
10 | CC(c1cc(C(C)(C)C)cc(C(C)(C)C)c1O)c1cc(C(C)(C)C)cc(C(C)(C)C)c1O | inactive | –
11 | O=C(O)C(F)(F)C(F)(F)C(F)(F)C(F)(F)C(=O)O | inactive | –
12 | C=CC(=O)NCOCCCC | inactive | –
13 | C=CC(=O)NC(C)(C)C | inactive | –
14 | Oc1ccccc1Cc1ccccc1O | inactive | –
15 | CC(CCC(=O)O)(c1ccc(O)cc1)c1ccc(O)cc1 | inactive | –
16 | Nc1ccc(C(=O)O)cc1 | inactive | –
17 | Fc1ccc(Br)cc1 | inactive | –
18 | CC1=CC=C(C(C)C)CC1 | inactive | –
19 | COc1ccc(C(=O)/C(Br)=C\C(=O)O)cc1 | – | 28 µM (active) and 31.3 µM (active)
20 | C=C(C)C(=O)OCCCCCCCCCCCC | inactive | –

Row | SMILES | outcome | AC50
21 | CC=C(C)C(C)=O | inactive | –
22 | CC(C)CCCCCOC(=O)CS | inactive | –
23 | CCOC(=O)C1=NOC(c2ccccc2)(c2ccccc2)C1 | inactive | –
24 | COC(OC)(C(=O)c1ccccc1)c1ccccc1 | inactive | –
25 | CCOC(=O)C1=NN(c2ccc(Cl)cc2Cl)C(C)(C(=O)OCC)C1 (stereo not given) | inactive | –
26 | Nc1cccc(N)n1 | inactive | –
27 | C=CC(=O)OCCCCCCOC(=O)C=C | – | 3.3 µM (active)
28 | CCCCCCCCCCCC(=O)N(C)CC(=O)O | inactive | –
29 | O=C1CCCCCCCCCCC1 | inactive | –
30 | O=C(Oc1ccccc1)c1ccccc1C(=O)Oc1ccccc1 | inactive | –
31 | Clc1cc(Cl)c(Cl)c(Cl)c1Cl | inactive | –
32 | Cc1ccc([N+](=O)[O-])cc1N | inactive | –
33 | CCCCCCC=O | inactive | –
34 | CC(Cl)COP(=O)(OCC(C)Cl)OCC(C)Cl (stereo not given) | inactive | –
35 | CCCCCCOC(=O)CCCCC(=O)OCCCCCC | inactive | –
36 | O=C1CCCCCCCCCCCN1 | inactive | –
37 | Oc1c(Cl)cc(Cl)c(Cl)c1Cl | inactive | –
38 | CC=C(C)C=CC=C(C)C | inactive | –
39 | CC/C=C\CCOC(=O)c1ccccc1O | – | 20 µM (active)
40 | COc1ccc(C(=O)c2ccccc2)c(O)c1 | inactive | –
